In PubChem BioAssay AID1159580 (chemical genetic matrix, 2015):
Screen size: about 5,500 compounds; about 2,000 (36%) were called active. Another 18% or so got no clear call; they are omitted. Rule as the data show it: active = normalized growth mostly below about 0.91 (no sharp cut-off); inconclusive = no clear call, values can overlap the other calls; inactive = mostly above about 0.92. The list shows a part of the results.

Assay: chemical genetic growth profiling, strain panel (AID 1159580);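 also: tested at 20 µM; growth read once vehicle control cultures reached saturation at 30 °C; 1 = growth at the plate median or of vehicle wells; lower values mean less growth of the strain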
Settings: growth OD
[1] = S. cerevisiae deletion strains, locus YAL013W, strain DEP1, hits give low values
[2] = S. cerevisiae deletion strains, locus YBR229C, strain ROT2, hits give low values
[3] = S. cerevisiae deletion strains, locus YDL101C, strain DUN1, hits give low values
[4] = S. cerevisiae deletion strains, locus YDR150W, strain NUM1, hits give low values
[5] = S. cerevisiae deletion strains, locus YEL061C, strain CIN8, hits give low values
[6] = S. cerevisiae deletion strains, locus YGR078C, strain PAC10, hits give low values
[7] = S. cerevisiae deletion strains, locus YHR030C, strain SLT2, hits give low values
[8] = S. cerevisiae deletion strains, locus YHR087W, strain rtc3, hits give low values
[9] = S. cerevisiae deletion strains, locus YJL187C, strain SWE1, hits give low values
[10] = S. cerevisiae deletion strains, locus YJR043C, strain POL32, hits give low values
[11] = S. cerevisiae deletion strains, locus YJR075W, strain HOC1, hits give low values
[12] = S. cerevisiae deletion strains, locus YLR039C, strain RIC1, hits give low values
[13] = S. cerevisiae deletion strains, locus YLR058C, strain SHM2 (second series), hits give low values
[14] = S. cerevisiae deletion strains, locus YLR085C, strain ARP6, hits give low values
[15] = S. cerevisiae deletion strains, locus YLR262C, strain YPT6, hits give low values
[16] = S. cerevisiae deletion strains, locus YML094W, strain GIM5, hits give low values
[17] = S. cerevisiae deletion strains, locus YMR219W, strain ESC1, hits give low values
[18] = S. cerevisiae deletion strains, locus YMR263W, strain SAP30, hits give low values
[19] = S. cerevisiae deletion strains, locus YNL128W, strain TEP1, hits give low values
[20] = S. cerevisiae deletion strains, locus YNL153C, strain GIM3, hits give low values
[21] = S. cerevisiae deletion strains, locus YNL298W, strain CLA4 (second series), hits give low values
[22] = S. cerevisiae deletion strains, locus YNL322C, strain KRE1, hits give low values
[23] = S. cerevisiae deletion strains, locus YNR030W, strain Alg12, hits give low values
[24] = S. cerevisiae deletion strains, locus YPL055C, strain LGE1, hits give low values
[25] = S. cerevisiae deletion strains, locus YPL241C, strain CIN2, hits give low values
[26] = S. cerevisiae deletion strains, locus YPR135W, strain CTF4, hits give low values

Measured: normalized growth

O=C(CNc1cccc(Cl)c1)c1ccc(Cl)cc1
inactive: [1] 0.971 | [2] 0.933 | S. cerevisiae deletion strains, locus YCL061C, strain MRC1, hits give low values 0.975 | [3] 0.952 | S. cerevisiae deletion strains, locus YDL134C, strain PPH21, hits give low values 0.948 | [4] 0.89 | [5] 0.954 | [6] 0.945 | [7] 0.766 | [8] 0.923 | [10] 0.98 | [11] 0.936 | [12] 0.954 | [13] 0.953 | [14] 0.801 | [15] 0.898 | [16] 0.938 | [17] 0.964 | [18] 0.908 | S. cerevisiae deletion strains, locus YMR307W, strain GAS1, hits give low values 0.862 | [19] 0.973 | [20] 0.97 | [21] 0.937 | [22] 0.951 | [23] 0.89 | [24] 0.832 | [25] 0.899 | [26] 0.824
active: S. cerevisiae deletion strains, locus YGR229C, strain SMI1, hits give low values 0.935 | [9] 0.933

O=C1c2ccccc2C(=O)N1CNc1cccc(Cl)c1
inactive: [1] 0.983 | [2] 1 | [3] 0.972 | [4] 0.931 | [5] 0.986 | [6] 0.963 | [7] 0.959 | [8] 1 | [9] 1.01 | [10] 0.943 | [11] 0.951 | S. cerevisiae deletion strains, locus YKL190W, strain CNB1, hits give low values 1.02 | [12] 1.01 | [13] 1 | [14] 0.96 | [15] 0.98 | [16] 0.96 | [17] 1 | [18] 0.984 | [19] 1 | [20] 0.94 | [21] 0.943 | [22] 1.01 | [23] 0.95 | S. cerevisiae deletion strains, locus YOL006C, strain TOP1, hits give low values 0.993 | [24] 0.978 | [25] 0.971 | [26] 0.894 | S. cerevisiae strains, strain wild type, hits give low values 1.01

Cc1cc(C)c2cc(C(=O)NCCNc3ccc(C(F)(F)F)cn3)[nH]c2c1
active: S. cerevisiae deletion strains, locus YDL214C, strain PRR2, hits give low values 0.468 | S. cerevisiae deletion strains, locus YDR477W, strain SNF1, hits give low values 0.457 | S. cerevisiae deletion strains, locus YER123W, strain YCK3, hits give low values 0.381 | S. cerevisiae deletion strains, locus YER133W, strain GLC7, hits give low values 0.487 | S. cerevisiae deletion strains, locus YFR019W, strain FAB1, hits give low values 0.322 | S. cerevisiae deletion strains, locus YGR040W, strain KSS1, hits give low values 0.501 | S. cerevisiae deletion strains, locus YGR052W, strain FMP48, hits give low values 0.249 | S. cerevisiae deletion strains, locus YGR092W, strain DBF2, hits give low values 0.225 | [7] 0.0941 | S. cerevisiae deletion strains, locus YHR079C, strain IRE1, hits give low values 0.11 | S. cerevisiae deletion strains, locus YHR082C, strain KSP1, hits give low values 0.125 | S. cerevisiae deletion strains, locus YHR205W, strain SCH9, hits give low values 0.457 | S. cerevisiae deletion strains, locus YJL095W, strain BCK1, hits give low values 0.102 | S. cerevisiae deletion strains, locus YJL157C, strain FAR1, hits give low values 0.501 | S. cerevisiae deletion strains, locus YJR066W, strain TOR1 (second series), hits give low values 0.212 | S. cerevisiae deletion strains, locus YJR066W, strain TOR1, hits give low values 0.121 | S. cerevisiae deletion strains, locus YKL048C, strain ELM1, hits give low values 0.511 | S. cerevisiae deletion strains, locus YKL067W, strain YNK1, hits give low values 0.567 | S. cerevisiae deletion strains, locus YKL203C, strain TOR2, hits give low values 0.233 | S. cerevisiae deletion strains, locus YLR113W, strain HOG1, hits give low values 0.137 | S. cerevisiae deletion strains, locus YLR133W, strain CKI1, hits give low values 0.446 | S. cerevisiae deletion strains, locus YLR403W, strain SFP1, hits give low values 0.557 | S. cerevisiae deletion strains, locus YML070W, strain DAK1, hits give low values 0.365 | S. cerevisiae deletion strains, locus YMR205C, strain PFK2 (second series), hits give low values 0.551 | S. cerevisiae deletion strains, locus YNL020C, strain ARK1, hits give low values 0.415 | S. cerevisiae deletion strains, locus YNL183C, strain NPR1, hits give low values 0.169 | S. cerevisiae deletion strains, locus YOL136C, strain PFK27, hits give low values 0.398 | S. cerevisiae deletion strains, locus YOR061W, strain CKA2, hits give low values 0.59 | S. cerevisiae deletion strains, locus YOR119C, strain RIO1, hits give low values 0.341 | S. cerevisiae deletion strains, locus YOR231W, strain MKK1, hits give low values 0.129 | S. cerevisiae deletion strains, locus YPL031C, strain PHO85, hits give low values 0.276 | S. cerevisiae deletion strains, locus YPL153C, strain RAD53, hits give low values 0.184 | S. cerevisiae deletion strains, locus YPL204W, strain HRR25, hits give low values 0.268 | S. cerevisiae deletion strains, locus YPL256C, strain CLN2, hits give low values 0.137
inactive: S. cerevisiae deletion strains, locus YAR019C, strain CDC15, hits give low values 0.983 | S. cerevisiae deletion strains, locus YBL105C, strain PKC1, hits give low values 0.971 | S. cerevisiae deletion strains, locus YBR135W, strain CKS1, hits give low values 0.983 | S. cerevisiae deletion strains, locus YBR136W, strain MEC1, hits give low values 0.981 | S. cerevisiae deletion strains, locus YBR160W, strain CDC28, hits give low values 0.97 | S. cerevisiae deletion strains, locus YDL017W, strain CDC7, hits give low values 0.98 | S. cerevisiae deletion strains, locus YDL028C, strain MPS1, hits give low values 0.98 | [3] 0.936 | S. cerevisiae deletion strains, locus YDL108W, strain KIN28, hits give low values 0.972 | S. cerevisiae deletion strains, locus YDL132W, strain cdc53, hits give low values 0.992 | S. cerevisiae deletion strains, locus YDR052C, strain DBF4, hits give low values 0.983 | S. cerevisiae deletion strains, locus YDR054C, strain cdc34, hits give low values 0.968 | S. cerevisiae deletion strains, locus YDR226W, strain ADK1, hits give low values 0.983 | S. cerevisiae deletion strains, locus YFL009W, strain cdc4, hits give low values 0.991 | S. cerevisiae deletion strains, locus YFL029C, strain CAK1, hits give low values 0.985 | S. cerevisiae deletion strains, locus YFR003C, strain YPI1, hits give low values 0.976 | S. cerevisiae deletion strains, locus YFR028C, strain CDC14, hits give low values 0.976 | S. cerevisiae deletion strains, locus YIL147C, strain SLN1, hits give low values 0.984 | S. cerevisiae deletion strains, locus YJL128C, strain PBS2, hits give low values 0.961 | S. cerevisiae deletion strains, locus YJR016C, strain ILV3, hits give low values 0.985 | S. cerevisiae deletion strains, locus YKL193C, strain SDS22, hits give low values 0.989 | S. cerevisiae deletion strains, locus YMR001C, strain CDC5, hits give low values 0.986 | S. cerevisiae deletion strains, locus YMR277W, strain FCP1, hits give low values 0.992 | S. cerevisiae deletion strains, locus YNL006W, strain LST8, hits give low values 0.986 | S. cerevisiae deletion strains, locus YNL161W, strain CBK1, hits give low values 0.986 | S. cerevisiae deletion strains, locus YNL207W, strain RIO2, hits give low values 0.955 | S. cerevisiae deletion strains, locus YNL222W, strain SSU72, hits give low values 0.974 | S. cerevisiae deletion strains, locus YNL307C, strain MCK1 (second series), hits give low values 0.644 | S. cerevisiae deletion strains, locus YOL078W, strain AVO1, hits give low values 0.985 | S. cerevisiae deletion strains, locus YOR329C, strain SCD5, hits give low values 0.984 | S. cerevisiae deletion strains, locus YPL209C, strain IPL1, hits give low values 0.976 | S. cerevisiae deletion strains, locus YPR025C, strain CCL1, hits give low values 0.98 | S. cerevisiae deletion strains, locus YPR106W, strain ISR1, hits give low values 1 | S. cerevisiae deletion strains, locus YPR111W, strain DBF20, hits give low values 0.944 | S. cerevisiae deletion strains, strain NNK1, hits give low values 0.94 | S. cerevisiae deletion strains, strain TSCII, hits give low values 0.985
